Measurements taken from PubChem BioAssay AID651789 (National Center for Advancing Translational Sciences (NCATS), 2012).
Results filed as inconclusive are left out. A call without a number means that no potency is given here. Active and inactive are the calls of the source. The call rests on the fitted dose curve; in most records, active means well fitted inhibition curve with a large enough effect; inconclusive means small, poorly fitted or top-dose-only effect; inactive means no such curve, though single readings can be large or run the other way.

Assay: Acumen qHTS Assay for Inhibitors of the mTORC1 Signaling Pathway in WT MEF Cells: Hit Validation; further: nearly all actives have a fitted effect of over 60% in size
In short: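 Read-out is immunofluorescent phospho-rpS6 (Ser235/236) normalised to PI-stained cell number, reported as % active cells using a 7.5 nM rapamycin threshold. Cells: WT or Tsc2-/-, p53-/- MEFs, compound-exposed 24 h at 37C; PI count also tracks viability.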
Potency means the concentration at half of the fitted maximal effect.

| Compound | Potency |
| --- | --- |
| CCN(Cc1nc(-c2ccc(OC)cc2)oc1C)S(=O)(=O)c1ccc(Cl)cc1 | inactive |
| CCCS(=O)(=O)c1c(S(=O)(=O)CCC)c2cc(C(C)(C)C)ccn2c1C(=O)c1ccc(OC)c(OC)c1 | inactive |
| CCCCN(C)CCNC(=O)c1cc2c(=O)n(C)c3ccccc3c2n1C | inactive |
| O=C(NCCc1nc2ccccc2n1Cc1ccc(Cl)cc1Cl)c1ccco1 | inactive |
| CCCC1=Nc2cc(C(=O)NCc3ccccc3)ccc2Sc2ccccc21 | 2.61 µM (active) |
| Cc1nnc(C(=O)NC(C)(C)c2nc(C(=O)NCc3ccc(F)cc3)c(O)c(=O)n2C)o1 | inactive |
| CN(C)CCN(Cc1ccco1)C(=O)c1cc2c(s1)-c1ccccc1OC2 | inactive |
| CCCC1=Nc2cc(C(=O)NC3CCCC3)ccc2Sc2ccc(C)cc21 | 0.736 µM (active) |
| COc1ccc(CCCc2nnc(SCC(=O)Nc3ccc(OC)cc3)o2)cc1 | inactive |
| CC(C)S(=O)(=O)c1oc(-c2cccs2)nc1S(=O)(=O)c1ccc(F)cc1 | 0.826 µM (active) |
| COc1ccc2c(c1)CC(C(=O)Nc1cc(Cl)ccc1C)CO2 (stereo not given) | inactive |
| CCOC(=O)c1c(NC(=O)c2ccc(S(=O)(=O)N(CCOC)CCOC)cc2)sc2c1CC(C)(C)NC2(C)C | 3.29 µM (active) |
| Cc1cccc(NC(=O)c2c(N)sc3c2CCC(C)C3)c1 (stereo not given) | inactive |
| COc1ccc(N(C)C(=O)c2cc(S(=O)(=O)N3CCc4ccccc43)cn2C)c(OC)c1 | inactive |
| COc1ccc(-c2nc(S(=O)(=O)c3ccc(Cl)cc3)c(N3CCCCCC3)o2)cc1 | inactive |
| O=C(CC1(O)C(=O)N(CCc2ccccc2)c2ccc(Br)cc21)c1ccccc1O (stereo not given) | inactive |
| Cc1ccc(NC(=O)CSc2ccc(-c3ccccn3)nn2)cc1F | inactive |
| Cc1cccc(CS(=O)(=O)c2ncc(Cl)c(C(=O)NCc3ccccc3)n2)c1 | 13.1 µM (active) |
| Cc1cc(C)cc(C(=O)Nc2ccc(-c3nc4ncccc4o3)cc2)c1 | inactive |
| CCCCN1C(=O)C(O)(c2c(C)[nH]c3ccccc23)c2cc(Br)ccc21 (stereo not given) | inactive |

| Compound | Potency |
| --- | --- |
| Cc1ccc(-c2cc(C(=O)N3CCN(c4ccccc4)CC3)c3ccccc3n2)cc1C | inactive |
| FC(F)(F)c1cccc(Nc2c3c(nc4ccc(Cl)cc24)CCC3)c1 | 16.5 µM (active) |
| CCn1c2ccccc2c2cc(CN3CCN(Cc4ccc(Cl)cc4)CC3)ccc21 | inactive |
| CCS(=O)(=O)c1ncc(Cl)c(C(=O)Nc2ccc(S(=O)(=O)N(C)c3ccccc3)cc2)n1 | 0.927 µM (active) |
| CCc1ccc(-n2c(=O)c3c4c(sc3n(CC(=O)c3ccc(F)cc3)c2=O)CCC4)cc1 | 18.5 µM (active) |
| CC1CCN(S(=O)(=O)c2ccc(C(=O)Nc3sc4c(c3C(N)=O)CC(C)(C)NC4(C)C)cc2)CC1 | 3.29 µM (active) |
| COc1ccc2nc(NC(=O)c3nc(S(=O)(=O)Cc4ccccc4F)ncc3Cl)sc2c1 | 13.1 µM (active) |
| CCc1ccc(NC(=O)C2CCCN(S(=O)(=O)c3cccc4cccnc34)C2)cc1 (stereo not given) | inactive |
| CCOC(=O)c1cnc2ccc(OCC)cc2c1NCCc1ccc(OC)c(OC)c1 | inactive |
| CCOC(=O)c1c(NC(=O)c2ccc(S(=O)(=O)N(C)C)cc2)sc2c1CCN(C)C2 | inactive |
| CN1CCN(C2(CNC(=O)COc3ccc(C(C)(C)C)cc3)CCCCC2)CC1 | inactive |
| CCCOc1cccc(C2c3c(-c4ccccc4O)n[nH]c3C(=O)N2Cc2ccco2)c1 (stereo not given) | inactive |
| COc1cccc(-n2c(-c3ccco3)nc3c(cnn3-c3ccc(C)cc3)c2=O)c1 | inactive |
| CC(C)(C)c1ccc(-c2nc(S(=O)(=O)c3ccccc3)c(N3CCOCC3)o2)cc1 | inactive |
| O=S(=O)(NCC(c1ccco1)S(=O)(=O)c1cccs1)c1ccc(Cl)cc1 (stereo not given) | inactive |
| Cc1nn(C(C)C(=O)NC2CCC(C)CC2)c(=O)c2c1sc1ccccc12 (stereo not given) | inactive |
| C#Cc1cccc(Nc2ncnc3cc(OCCOC)c(OCCOC)cc23)c1 | inactive |
| COc1ccc(Cl)cc1NC(=O)CSc1nc(-c2ccco2)cc(C(F)(F)F)n1 | inactive |
| CCOc1cc(CNCCSc2nnnn2C)cc(Cl)c1OCc1ccc(Cl)cc1 | inactive |
| Cn1nc(-c2ccc(OCC(=O)Nc3ccc(Cl)cc3)cc2)c2ccccc2c1=O | inactive |
